Here are results for seven compounds from PubChem BioAssay (NCATS).

Values joined by “and” are separate entries in the source; they are usually repeats but may differ in a detail not shown here. Equal values may be shown once. Records with an inconclusive call do not appear. Active and inactive are the calls of the source. Unless noted, the call rests on the fitted dose curve; in most records, active means well fitted curve in the direction sought with a large enough effect; inconclusive means small, poorly fitted or top-dose-only effect, or another doubt; inactive means no such curve, though single readings can be large; an effect the other way counts as inactive or inconclusive.

The nature of assay [1]: qHTS Assay for Lipid Storage Modulators (AID 1519; calls by dose curve; on activity change, negative = inhibition: on the % scale 0 is the no-effect control and ±100 the full control effect). Particulars: Drosophila S3 cells, BODIPY lipid droplet/cell ratio, laser cytometry, cells loaded with oleic acid. The method, boiled down:
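Cells seeded at 5,000 per well were treated with compounds over a concentration series and loaded with oleic acid (400 uM, as added). Lipid droplet fluorescence (488 nm excitation, 500-530 nm channel) was read by laser-scanning cytometry and normalized to 20 uM Triacsin C.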

For assay [2], the target named is DNA repair nuclease/redox regulator APEX1 (Homo sapiens) (UniProt P27695). As to the kind of experiment: qHTS Validation Assay for Inhibitors of the Human Apurinic/apyrimidinic Endonuclease 1 (APE1) (AID 1705;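 further: TAMRA fluorescence gain over two minutes as APE1 cuts a quenched THF abasic duplex; on the % scale 0 is the no-effect control and ±100 the full control effect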). Particulars: purified APE1 endonuclease activity, fluorescence, titration; series mostly up to 57.1 µM. The method, boiled down:
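Substrate: 50 nM final fluorophore/quencher THF-abasic duplex. Enzyme preincubated with compounds 15 min, RT. Progress derived from fluorescence difference, third minus first kinetic read.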

The target in assay [3] is Endonuclease 4 (Escherichia coli (strain K12)) (UniProt P0A6C1). Kind of assay: Counterscreen for APE1 Inhibitors: qHTS Validation Assay for Inhibitors of Endonuclease IV (AID 1708). Further: on the % scale 0 is the no-effect control and ±100 the full control effect. Particulars: E. coli endonuclease IV, DNA cleavage fluorescence; series mostly up to 57.1 µM. The gist of the method: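 The reaction buffer contained 50 mM Tris-HCl pH 7.5, 50 mM NaCl, 2 mM MgCl2, 1 mM DTT and 0.01% Tween-20. Incision of a 50 nM fluorophore/quencher THF substrate by 2 nM enzyme was measured kinetically.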
In general terms: Counterscreens check selectivity or assay interference.

Assay [4] in a line: qHTS for differential inhibitors of proliferation of Plasmodium falciparum line 7G8 (AID 1815).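 Further: parasite growth measured after three days of incubation.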 Further: potency means the concentration at half of the fitted maximal effect.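 On activity change, negative = inhibition: plate controls were vehicle wells for no effect and reference inhibitor wells for full effect.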 Particulars: Plasmodium falciparum 7G8 proliferation inhibition; series mostly up to 28.7 µM. (In qHTS, concentration-response curves come from the screen itself.)
Assay [5] can be described thus: qHTS for differential inhibitors of proliferation of Plasmodium falciparum line GB4 (AID 1816).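 Further: parasite growth measured after 72 h incubation.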 Further: potency means the concentration at half of the fitted maximal effect.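 On activity change, negative = inhibition: 0% = vehicle DMSO and -100% = reference inhibitor.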 The settings on record: Potency: Plasmodium falciparum GB4 proliferation inhibition; series mostly up to 28.7 µM.
Assay [6] is described as follows: qHTS for differential inhibitors of proliferation of Plasmodium falciparum line 3D7 (AID 1876). Further: potency means the concentration at half of the fitted maximal effect. The settings on record: P. falciparum 3D7 proliferation inhibition; series mostly up to 28.7 µM.
Assay [7] in a line: qHTS for differential inhibitors of proliferation of Plasmodium falciparum line D10 (AID 1877).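 Further: parasites grown with compound for 72 h before DNA staining; plate controls were vehicle wells for no effect and reference inhibitor wells for full effect.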 The settings on record: series mostly up to 28.7 µM.
Assay [8] can be described thus: qHTS for differential inhibitors of proliferation of Plasmodium falciparum line Dd2 (AID 1882).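 Further: compound exposure of 72 h on infected erythrocytes; plate controls were DMSO vehicle for no effect and 0.29 µM artemisinin for full effect; nearly all actives have a fitted effect of over 65% in size.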 The settings on record: Potency: Plasmodium falciparum Dd2 proliferation inhibition; series mostly up to 28.7 µM. The method, boiled down:
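RBC culture, 0.3% parasitemia / 2.5% Hct final; cpd added by pin tool in DMSO; 72 h, 37 C, 5% CO2; lysis buffer + SYBR Green I, o/n RT dark; FI 485/535; norm. to artemisinin 0.29 uM and DMSO.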

Assay [9] can be described thus: qHTS for differential inhibitors of proliferation of Plasmodium falciparum line W2 (AID 1883).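 Further: parasites grown with compound for 72 h before lysis and staining.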 Further: potency means the concentration at half of the fitted maximal effect.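 On activity change, negative = inhibition: 0% = vehicle wells and -100% = control inhibitor wells.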 Particulars: Potency: Plasmodium falciparum W2 proliferation inhibition; series mostly up to 28.7 µM.
Assay [10] can be described thus: qHTS for differential inhibitors of proliferation of Plasmodium falciparum line HB3 (AID 1886).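 Further: parasites grown with compound for 72 h before SYBR Green readout.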 Further: potency means the concentration at half of the fitted maximal effect.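 On activity change, negative = inhibition: plate controls were vehicle for no effect and reference inhibitor for full effect.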 The settings on record: Potency: Plasmodium falciparum HB3 proliferation inhibition; series mostly up to 28.7 µM.
The nature of assay [11]: qHTS Assay for Modulators of Human Peripheral Myelin Protein 22 (PMP22) Expression/Activity (AID 1967; active means well fitted curve in the direction sought with a large enough effect in the signal ratio; the % refers to the signal ratio;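 further: 0% = untreated cells and 100% end not stated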). Particulars: Cell-based PMP22 reporter, dual-color luciferase ratio, 0% = compound-free control cells, mouse Pmp22 promoter in mouse Schwann cells; series mostly up to 115 µM. The method, boiled down: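 Engineered MSC80 cells, Pmp22-promoter green and EF-alpha red luciferase reporters; 24h compound treatment at 37 °C. Concentration-response fits on green, red and ratio signals, each overlap-corrected, with %Activity normalized to untreated wells.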

Assay [12] concerns the target ATP-dependent DNA helicase Q1 (Homo sapiens) (UniProt P46063). Kind of assay: qHTS Validation Assay for Inhibitors of RecQ-Like Dna Helicase 1 (RECQ1) (AID 2353).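 Further: plate controls were DMSO vehicle for no effect and enzyme-free control for full effect.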 Particulars: recombinant RECQ1 helicase DNA unwinding assay; series mostly up to 25.6 µM. The gist of the method:
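RECQ1T1 50 nM; forked duplex (20 bp + 30-nt ss tails) 200 nM, ATP 2 mM final; pH 8.0, 2 mM MgCl2, 2.5 ug/ml poly(dI-dC); 15 min compound preincubation; discontinuous kinetic read over 2 h at RT.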

Assay [13] is described as follows: Cytometric Cell-Based qHTS for Inhibitors of the mTORC1 Signaling Pathway in MEF (Tsc2-/-, p53-/-) Cells (AID 2660).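 Further: Tsc2 and p53 null MEFs carrying empty vector with compound for 24 h; percent of cells above a phospho-rpS6 to PI ratio cutoff in each well; plate controls were DMSO for no effect and rapamycin for full effect.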 The settings on record: mTORC1 pathway cytometry; series mostly up to 38.3 µM. The method, boiled down: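 Percent of cells positive for normalized phospho-S6 staining is reported, with the cutoff set from rapamycin (7.5 nM) versus DMSO wells. Tsc2-/-, p53-/- MEFs received compound for 24 hrs.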

A short description of assay [14]: High Content Imaging Cell-Based qHTS for Inhibitors of the mTORC1 Signaling Pathway in MEF (Tsc2-/-, p53-/-) Cells (AID 2666).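 Further: percent of cells scored positive for phospho-rpS6 Ser235/236 immunostaining by imaging.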 Particulars: at 38.3 µM (top of the series). The method, boiled down: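 Tsc2-/-, p53-/- MEFs (empty-vector stable) grown in DMEM + 10% FBS were exposed to compounds for 24 hrs at 37 degree Celsius, fixed, and stained with Alexa-488 anti-phospho-rpS6 Ser235/236 plus Hoechst. Imaging gave the percentage of positive cells per well.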

Assay [15] can be described thus: High Content Imaging Cell-Based qHTS for Inhibitors of the mTORC1 Signaling Pathway in MEF Cells (AID 2667).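 Further: Tsc2-/- p53-/- MEFs stably re-expressing wild-type Tsc2 exposed 24 h; plate controls were DMSO wells for no effect and rapamycin control wells for full effect.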 The settings on record: series mostly up to 38.3 µM. The gist of the method:
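Tsc2-/-, p53-/- MEFs stably re-expressing WT Tsc2, grown in DMEM + 10% FBS, were treated with compounds for 24 hrs at 37 degree Celsius, fixed, and stained with Alexa-488 phospho-rpS6 Ser235/236 antibody plus Hoechst; results given as % positive cells.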

Assay [16] in a line: Validation screen for small molecules that induce DNA re-replication in MCF 10A normal breast cells (AID 463097). Further: 0% is about no effect; nearly all actives have a fitted effect of over 60% in size. Particulars: MCF 10A cells, DNA re-replication phenotype imaging; series mostly up to 46.1 µM. The gist of the method: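 Following 48 hr compound incubation (37 C, 5% CO2), MCF 10A cells receive Hoechst for 40 min at 37 C. Nuclei are then scanned (excitation 405 nm, emission 500-530 nm) for total fluorescence intensity.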

Assay [17] in a line: Counterscreen for APE1 Inhibitors: Fluorescent Dye Displacement Validation Assay (AID 1707).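 Further: plate controls were ThO with dsDNA and no compound for no effect and ThO without dsDNA for full effect.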 The settings on record: fluorescent dye displacement from DNA; series mostly up to 57.1 µM. The gist of the method:
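Loss of Thiazole Orange fluorescence marks promiscuous DNA binders. The dye (250 nM) is mixed with 50 nM abasic-site dsDNA in pH7.5 Tris buffer containing MgCl2, then compounds are added and emission is read once.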

Assay [18] deals with RecQ-like DNA helicase BLM (Homo sapiens) (UniProt P54132). As to the kind of experiment: qHTS Validation Assay for Inhibitors of Bloom's syndrome helicase (BLM) (AID 2364).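 Further: plate controls were DMSO vehicle for no effect and enzyme-free control for full effect.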 The settings on record: BLM helicase DNA unwinding, fluorescence, in vitro; series mostly up to 57.1 µM. The method, boiled down: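 Forked 20-bp duplex substrate (200 nM, TAMRA/BHQ-2) plus 2 mM ATP added after 15 min compound preincubation with 50 nM enzyme, pH 8.0, poly(dI-dC) 2.5 ug/ml. Strand separation followed by fluorescence (525/598 nm) over 2 h, normalized to enzyme-free and DMSO controls.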

Where [19] appears, read: measured here: cell count channel max response.
[20] abbreviates: measured here: lipid channel max response.

Sequence of ATP-dependent DNA helicase Q1 (Homo sapiens) (P46063 whole entry, looked up): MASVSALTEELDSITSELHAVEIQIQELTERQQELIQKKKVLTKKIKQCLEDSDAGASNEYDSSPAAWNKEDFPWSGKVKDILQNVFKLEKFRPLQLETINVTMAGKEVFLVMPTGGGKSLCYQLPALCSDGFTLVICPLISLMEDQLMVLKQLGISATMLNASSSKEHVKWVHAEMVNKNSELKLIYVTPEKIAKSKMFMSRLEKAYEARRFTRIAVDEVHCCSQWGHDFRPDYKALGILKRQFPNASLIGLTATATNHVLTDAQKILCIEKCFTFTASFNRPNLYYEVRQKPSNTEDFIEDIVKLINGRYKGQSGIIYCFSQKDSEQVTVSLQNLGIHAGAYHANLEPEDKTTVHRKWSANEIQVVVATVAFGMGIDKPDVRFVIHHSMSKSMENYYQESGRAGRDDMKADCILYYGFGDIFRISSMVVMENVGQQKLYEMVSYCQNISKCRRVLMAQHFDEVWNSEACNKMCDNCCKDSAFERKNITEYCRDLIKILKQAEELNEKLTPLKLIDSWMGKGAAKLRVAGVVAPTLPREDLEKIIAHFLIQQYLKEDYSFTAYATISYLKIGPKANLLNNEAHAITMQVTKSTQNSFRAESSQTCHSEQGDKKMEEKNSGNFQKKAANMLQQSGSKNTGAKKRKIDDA
Sequence of DNA repair nuclease/redox regulator APEX1 (Homo sapiens) (P27695 whole entry, looked up): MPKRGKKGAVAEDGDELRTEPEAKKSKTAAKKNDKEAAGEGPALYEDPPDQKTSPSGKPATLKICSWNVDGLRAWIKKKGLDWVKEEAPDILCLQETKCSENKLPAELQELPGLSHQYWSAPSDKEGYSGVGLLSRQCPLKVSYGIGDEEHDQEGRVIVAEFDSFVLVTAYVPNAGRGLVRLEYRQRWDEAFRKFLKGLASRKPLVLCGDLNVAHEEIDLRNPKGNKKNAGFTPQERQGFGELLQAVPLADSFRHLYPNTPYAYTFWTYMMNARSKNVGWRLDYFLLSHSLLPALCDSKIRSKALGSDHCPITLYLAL
Sequence of RecQ-like DNA helicase BLM (Homo sapiens) (P54132 whole entry, looked up): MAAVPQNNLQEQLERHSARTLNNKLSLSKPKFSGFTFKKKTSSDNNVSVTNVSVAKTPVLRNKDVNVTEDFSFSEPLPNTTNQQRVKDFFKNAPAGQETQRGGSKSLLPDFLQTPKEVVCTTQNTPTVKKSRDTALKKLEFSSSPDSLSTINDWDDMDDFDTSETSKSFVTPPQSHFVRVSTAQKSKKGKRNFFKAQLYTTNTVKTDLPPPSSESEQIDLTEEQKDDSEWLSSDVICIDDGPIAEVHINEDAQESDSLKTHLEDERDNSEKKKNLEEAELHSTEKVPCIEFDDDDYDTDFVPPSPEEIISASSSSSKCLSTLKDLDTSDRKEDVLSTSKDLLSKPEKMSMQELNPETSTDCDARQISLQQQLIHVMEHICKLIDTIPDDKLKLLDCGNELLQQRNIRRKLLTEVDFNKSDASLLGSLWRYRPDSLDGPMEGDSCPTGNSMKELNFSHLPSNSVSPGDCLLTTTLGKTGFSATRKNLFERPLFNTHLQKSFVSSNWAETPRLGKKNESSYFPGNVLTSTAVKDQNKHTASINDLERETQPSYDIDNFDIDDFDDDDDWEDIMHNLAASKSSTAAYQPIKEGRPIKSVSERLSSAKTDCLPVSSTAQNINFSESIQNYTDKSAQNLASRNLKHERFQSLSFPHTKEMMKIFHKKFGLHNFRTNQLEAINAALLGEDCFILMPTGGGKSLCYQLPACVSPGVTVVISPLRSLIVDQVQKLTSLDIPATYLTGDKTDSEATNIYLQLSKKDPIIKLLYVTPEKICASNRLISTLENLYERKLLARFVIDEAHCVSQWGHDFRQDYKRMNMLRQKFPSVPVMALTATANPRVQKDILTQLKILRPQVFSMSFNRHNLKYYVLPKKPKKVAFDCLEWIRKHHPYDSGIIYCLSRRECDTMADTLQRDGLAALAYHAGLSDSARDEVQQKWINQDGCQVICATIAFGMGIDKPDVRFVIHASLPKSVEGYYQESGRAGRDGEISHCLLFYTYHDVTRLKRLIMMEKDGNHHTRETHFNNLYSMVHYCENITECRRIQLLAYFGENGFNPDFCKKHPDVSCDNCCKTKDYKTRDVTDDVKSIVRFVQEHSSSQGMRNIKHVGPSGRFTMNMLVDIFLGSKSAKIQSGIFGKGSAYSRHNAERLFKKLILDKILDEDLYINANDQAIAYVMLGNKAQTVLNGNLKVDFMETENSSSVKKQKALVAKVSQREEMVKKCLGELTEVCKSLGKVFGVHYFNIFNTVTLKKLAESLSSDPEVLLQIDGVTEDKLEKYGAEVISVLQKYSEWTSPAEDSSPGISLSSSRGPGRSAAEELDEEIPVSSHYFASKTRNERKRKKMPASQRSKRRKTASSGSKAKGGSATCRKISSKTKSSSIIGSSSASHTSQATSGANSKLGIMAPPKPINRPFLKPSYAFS

On to `O=C1CCC(N2C(=O)c3ccccc3C2=O)C(=O)N1` (centres undefined), for which the activity change, negative = inhibition in assay [1] (at 57.5 µM (top of the series)) was 4.49% (inactive) and -2.08% (inactive). In addition, the max response is 6.67% and -27.8% in [1] (setting [19]); 12.7% and -27.8% in [1] (setting [20]). Moreover, the compound was classed as inactive in assay [2], in assay [3], in [11], in [12], in [13] and in [14]. In addition, in [15], the compound was classed as inactive. The Potency entry in [4], in assay [5], in assay [6], in assay [7], in [8] and in [9] was “inactive” throughout. Further, the Potency result in assay [10] and in assay [16] was “inactive” throughout.
In the case of `Cn1cnc([N+](=O)[O-])c1Sc1ncnc2nc[nH]c12`, the activity change, negative = inhibition in [1] (at 25.7 µM (top of the series)) is -1.38% (inactive); in assay [1] (at 57.5 µM (top of the series)), 0.323% (inactive) and -0.298% (inactive). The max response was 0.534% and 6.17% and -33.4% in assay [1] (setting [19]); 0.0916% and 9.95% and -32.9% in [1] (setting [20]). Moreover, the compound was classed as inactive in assay [2], in assay [3], in assay [12], in assay [13], in assay [14] and in assay [15]. In addition, the Potency in assay [6] and in [9] was 12.6 µM (active) in each case.
Turning to `CCOC(=O)C1=C[C@]2(CC)CCCN3CCc4c(n1c1ccccc41)[C@@H]32`, the activity change, negative = inhibition in assay [1] (at 57.5 µM (top of the series)) was -17.2% (inactive). Further, the values for the max response in assay [1] (setting [19]) and in [1] (setting [20]) were -25.8% and -38.8%, respectively. Moreover, the outcome in [2], in [3], in [12], in assay [13], in assay [14] and in assay [15] was inactive. Also, the Potency is 7.08 µM (active) in assay [4], 7.94 µM (active) in assay [5], 14.1 µM (active) in assay [9] and 12.6 µM (active) in assay [10]. The Potency entry in assay [16] is “inactive”.
For the compound `CCn1cc(C(=O)O)c(=O)c2cc(F)c(N3CCNC(C)C3)c(F)c21` (centres undefined), in assay [1] (at 57.5 µM (top of the series)), the activity change, negative = inhibition is 5.34% (inactive). In addition, the figures for the max response in assay [1] (setting [19]) and in [1] (setting [20]) were 16.3% and 26.1%, respectively. In addition, the result in assay [2], in assay [17], in [12], in assay [13], in assay [14] and in assay [15] was inactive. Also, the Potency in [6] was 11.2 µM (active); in [9], 10 µM (active). The Potency entry in assay [18] and in [16] was “inactive” in each case.
In the case of `COc1ccc2nc(S(=O)Cc3ncc(C)c(OC)c3C)[nH]c2c1` (centres undefined), in assay [1] (at 25.7 µM (top of the series)), the activity change, negative = inhibition is -4.82% (inactive). Moreover, the max response in [1] (setting [19]) is 6.97%; in assay [1] (setting [20]), 1.74%.
With `N=c1nc(N2CCCCC2)cc(N)n1O`, the activity change, negative = inhibition in assay [1] (at 25.7 µM (top of the series)) was 0.0649% (inactive); in assay [1] (at 57.5 µM (top of the series)), 3.81% (inactive) and 8.57% (inactive). The max response is -1.22% and 19% and 16.9% in [1] (setting [19]); 1.34% and 23.5% and 29.3% in assay [1] (setting [20]). In addition, the outcome in [2], in assay [17], in assay [3], in assay [11], in [12] and in [13] was inactive. Moreover, the compound was called inactive in assay [14] and in [15]. Moreover, the Potency entry in [4], in assay [5], in [6], in assay [7], in assay [8] and in assay [9] was “inactive” in each case. Besides, the Potency result in [10], in [18] and in assay [16] was “inactive” in each case.
Consider `CCOC(=O)C1=C[C@@]2(CC)CCCN3CCc4c(n1c1ccccc41)[C@H]32`, for which the activity change, negative = inhibition in assay [1] (at 25.7 µM (top of the series)) is -1.77% (inactive). Moreover, the max response in assay [1] (setting [19]) is -14.2%; in [1] (setting [20]), -15.3%.
